# Target: CDC34
# Assay: pooled miR-30 sensor sort-seq; sequence = guide strand
# Details: shRNA
# Note: reference of the scale not given here.
row,Sequence,sensor-assay potency score (higher = more potent)
1,TCATCGTCCCCGAAGCAGCTGT,-0.635
2,TGGTCTTCACGCAGTACTCGGC,-1.2
3,TAGTAGTCGTCGTAGAAGAGGT,-0.785
4,TCGTCCACCAGTGTCACGCGGA,-0.898
5,TTCCTGTACATCACGGAGGCGT,-0.234
6,TCGTAGAAGAGGTCTGAGCCCT,-0.356
7,TCGTCGTAGAAGAGGTCTGAGC,-1.59
8,TAGAAGAGGTCTGAGCCCTCGT,-0.00353
9,ATGATGTCTGTGTACTCCCGAT,-1.21
10,TTGGTCTTCACGCAGTACTCGG,-1.15
11,TTGAGCTCCAGCAGCAGCGCCT,-0.656
12,TAGATCGCCCTCGTCCACCAGT,-0.743
13,ACACTCAGGAGAATGGTCCTGA,0.312
14,TCCACTTCCTGTACATCACGGA,-0.313
15,TAGGGTGCCACATCTTGGTCAG,0.104
16,TAGTCGATGGGGAACTTGAGGC,-1.23
17,TAGTCGTCGTAGAAGAGGTCTG,-0.479
18,TGTCTGTGTACTCCCGATCCTT,-1.06
19,TTGCTCTCTTTCCACTTCCTGT,-0.991
20,TTGGTCAGGAACCGAAAGGCTG,-0.731
21,TCGTAGTAGTCGTCGTAGAAGA,-1.53
22,TTCCACTTCCTGTACATCACGG,-0.553
23,TTAGGGTGCCACATCTTGGTCA,-0.421
24,TCCTCGTAGTAGTCGTCGTAGA,-1.72

# Target: CDC42BPB
# Assay: as above
# Details: shRNA
row,Sequence,sensor-assay potency score (higher = more potent)
1,TTATTTCAAAGTCTTCTCGATG,-1.07
2,TTGAAGTAGATCAAGCGTGGAG,0.0489
3,TTCTGAATCATGCACCTCCTTC,-0.418
4,TTTCACTTCTAGCACATGGGAG,-0.202
5,TTTCCTTGGACAACACTGGAGG,-0.765
6,TTTGATTTCTTTATCTCGGTTT,0.716
7,TACTATTCTCTTAAGGTCCTAG,-0.0384
8,TCATCTTCAAACATGATCCAAA,-0.68
9,TAGAGCATCTCATACATGCAGA,-0.774
10,TTCGATTTCTTCATTTAGCTTT,0.598
11,TTTAATGTCTCTGTGCACGTAA,0.422
12,TTTGATTTTGGAAATCTCTTGC,0.44

# Target: CDC42SE1
# Assay: as above
# Details: shRNA
row,Sequence,sensor-assay potency score (higher = more potent)
1,ATCATGGTCCGGTCAATCCGTC,-1.39
2,TCATGGCAAGTCCATCTCCGGC,-1.88
3,ATCTCATCTGCTCCTGAACTGC,-1.52
